LASV entry inh: Lassa virus entry inhibition; Lassa virus pseudotype entry inhibition, cell reporter; Potency, µM (doses to about 37.9 µM), without a hit: top-dose activity change, negative = inhibition, most hits filed as inhibitors; 1.2% of 300,000 active; calls by dose curve; tested in HEK293 cells; further: potency means the concentration at half of the fitted maximal effect; on the % scale 0 is the no-effect control and ±100 the full control effect; nearly all actives have a fitted effect of over 50% in size
Cycloheximide cs: counter-screen for Shiga toxin inhibitors: cycloheximide protein synthesis inhibition. cell reporter, cycloheximide protein synthesis inhibition counterscreen. max response, %. 12% of 300,000 active. AID 2314; in the data active means max response mostly above about 13%, no sharp cut-off; inactive means mostly below about 14%; further: read at 38.3 µM for the half of the compounds with a filed dose; 0% is about no effect
Shiga inhibitor: inhibitors of Shiga toxin in Vero cells. Vero cells, Shiga toxin protein synthesis inhibition reporter. inhibition, % at 38.7 µM. 9.2% of 290,000 active; in the data active means inhibition mostly above about 28%, no sharp cut-off; inactive means mostly below about 43%; further: 0% is about no effect
FMDV inh: antivirals against foot and mouth disease virus; FMDV antiviral cell-based qHTS; Potency, µM (top dose mostly 57.9 µM), for inactives: top-dose activity change, negative = inhibition, actives largely listed as inhibitors; 1.2% of 410,000 active; AID 1159524; calls by dose curve; tested in HEK293T cells; further: read-out not given here; potency means the concentration at half of the fitted maximal effect; on the % scale 0 is the no-effect control and ±100 the full control effect; nearly all actives have a fitted effect of over 45% in size
HCV inhibitor: blocks hepatitis C virus; Huh7.5.1 HCVcc-Cre infection, luciferase reporter, 44 h; Potency, µM (titrated, usually from 41.8 µM), for the others: top-dose activity change, negative = inhibition, actives largely listed as inhibitors; 3.4% of 340,000 active; active means well fitted inhibition curve with a large enough effect; inconclusive means small, poorly fitted or top-dose-only effect, or another doubt; inactive means no such curve, though single readings can be large or run the other way; further: potency means the concentration at half of the fitted maximal effect; on the % scale 0 is the no-effect control and ±100 the full control effect
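Reporter virus HCVcc-Cre (~0.5 moi) infects cells exposed to compound; seeding density 1,000 cells/well with 4 h settling beforehand. Luminescence, 15 sec read, taken 44 h post-infection following a 15 min RT substrate incubation.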
Marburg entry inh: blocks Marburg virus binding to or entry into cells; Potency, µM (series often up to 37.8 µM), inactives show top-dose activity change, negative = inhibition, hits mostly inhibitors; Marburg virus pseudotyped entry inhibition, cell reporter; 1.8% of 300,000 active; calls by dose curve; tested in HEK293 cells; further: potency means the concentration at half of the fitted maximal effect; on the % scale 0 is the no-effect control and ±100 the full control effect
Numbers without * were called inactive; u = inconclusive; x = no result given; ! = not confirmed by another sample; [ ] = remark or other dose. Hits are enriched below; roughly 13% of the tested compounds scored in any of these assays.

SMILES	LASV entry inh	Cycloheximide cs	Shiga inhibitor	FMDV inh	HCV inhibitor	Marburg entry inh
COc1ccccc1-c1ccc(C(=O)O)o1	-5%	22*!	75	19%	13%	11%
CC1CCCCN1S(=O)(=O)c1ccc(NC(=O)c2ccco2)cc1 (stereo unspecified)	u	-2	-9	19%	3%	-10%
COc1ccc(NC(=O)Cn2cnc3c(nnn3-c3ccc(C)cc3)c2=O)cc1	x	-5	-8	x	x	x
Nc1c(C(=O)Nc2ccccc2)sc2nc3c(c(-c4ccco4)c12)CCC3	-16%	19*	48*	u	10µM*	-15%
Cc1cc(Cn2nc(C(=O)NCc3cccs3)cc2-c2ccccc2)on1	x	x	x	19%	1%	x
CN(C)c1ccc(C2CNC(c3ccc(Cl)c([N+](=O)[O-])c3)c3[nH]c4ccccc4c32)cc1 (stereo unspecified)	x	2	33	-5%	-26%	x
Cc1cc(C(=O)Nc2ccc(-n3c(C)nc4ccccc4c3=O)cc2)ccc1[N+](=O)[O-]	-2%[46.1 µM]	x	x	-18%	x	x
c1ccc(-n2ncc3c(NCc4ccc5c(c4)OCO5)ncnc32)cc1	18%[14.3 µM]	20*	42*	77%	-16%	u
Cn1nc(/C=C/c2ccccc2)ccc1=O	11%	28*	86*	45%	-26%	u
CCOC(=O)c1c(N)sc(C(N)=O)c1C	10%	-3	-1	20%	11%	4%[46.1 µM]
Cc1ccc2c(c1)C(c1ccccc1)N(C(=O)CC(C)C)CC(=O)N2 (stereo unspecified)	-26%[46.1 µM]	2	33	-17%	15%	5%[46.1 µM]
C/C(=N/OCC(=O)Nc1ccccc1)c1cccs1	-16%	27*	60*	7%	-1%	25%[46.1 µM]
COc1ccc2sc(-c3ccccc3OC)c(-c3ccc(OC)c(F)c3)c2c1	x	x	x	-21%	u	x
Cc1cccc(N2CCN(C(=O)CCn3c(=O)[nH]c4ccsc4c3=O)CC2C)c1 (stereo unspecified)	-16%[46.1 µM]	-2	-5	-28%	-7%	u
CCCN(C(=O)COC(=O)c1nc2nccc(C)n2n1)C1CCS(=O)(=O)C1 (stereo unspecified)	-4%	x	x	-1%	10%	-10%[46.1 µM]
CC(C)(C)N(Cc1ccccc1)C(=O)CSc1ncn[nH]1	-6%	-4	-5	-12%	-4%	-9%[46.1 µM]
CCc1ccc(OCCCOc2ccc(C=O)cc2)cc1	22%	19*	78	-7%	0%	0%
COC(=O)/C(=C\Nc1ccccc1N)c1ncc(C(F)(F)F)cc1Cl	-11%	68*	101*	-6%	3%	u
CCN(CC)C(=S)SCC(=O)Nc1ncc2c(n1)CCCC2=O	10%	5	-2	0%	-11%	-8%[46.1 µM]
COc1cc(C(c2c(C)[nH][nH]c2=O)c2c(C)[nH][nH]c2=O)cc(Cl)c1O	x	-2	10	4%	-1%	x
CC1CN(CCC(=O)Nc2ccc3c(c2)CCC3)CC(C)O1 (stereo unspecified)	-17%	-4	31	x	7%	-8%
NC(=O)c1sc2nc(-c3cccs3)ccc2c1N	x	49*	64*	13%	u	x
O=C(N/N=C/c1ccncc1)c1ccc(NS(=O)(=O)c2cccs2)cc1	11%	9	25	12%	21%	u
CC(Oc1ccccc1F)c1nnc(SCC(=O)NCc2ccc3c(c2)OCO3)o1 (stereo unspecified)	x	x	x	-20%	-17%	x
CCOC(=O)c1c(NC(=O)c2ccc(S(=O)(=O)N(CCOC)CCOC)cc2)sc2c1CC(C)(C)NC2(C)C	-1%[46.1 µM]	x	x	10%	x	x
SMILES	LASV entry inh	Cycloheximide cs	Shiga inhibitor	FMDV inh	HCV inhibitor	Marburg entry inh
O=[N+]([O-])c1nn(-c2ccc(Cl)cc2)n(O)c1=NCc1cccnc1	1%	23*	39	14%	u	-5%
CCCCC(=O)N(CCOC)c1nnc(-c2ccccc2C)s1	0%[46.1 µM]	-3	-7	-6%	1.8µM*	u
COC(=O)C1=NN(C(=O)c2cccc(Cl)c2)C(O)(C(C)(C)C)C1 (stereo unspecified)	17%	51*	92*	-8%	-17%	1%
CC1CCC/C(=N\NC(=S)Nc2ccccc2)C1 (stereo unspecified)	u	79*	102*	33%	37%	u
O=C(CC1NC(=O)NC1=O)Nc1ccccc1 (stereo unspecified)	u	-1	13	8%	17%	u
Cc1cc(=O)oc2cc(OCCSCCN3CCOCC3)ccc12	15%	9	21	-10%	-4%	25%
CCOC(=O)c1c(C)oc2ncnc(N3CCN(c4ccccc4F)CC3)c12	u	x	x	32µM*	x	x
C[C@H](CO)N1C[C@H](C)[C@@H](CN(C)C(=O)c2ccc3ccn(C)c3c2)OCc2cnnn2CCCC1=O	x	x	x	0%	x	x
N#Cc1ccccc1NC(=O)CSc1nccn1CCc1ccccc1	2%	37*	78*	40%	-24%	6%
O=C(Cc1ccc(Br)cc1)N1CCCCCC1	0%	46*	60*	47%	u	3%[46.1 µM]
CC(C)(Oc1ccc(Cl)cc1)C(=O)Nc1nnc2n1CCS2	2%[46.1 µM]	x	x	0%	x	x
CC(=O)c1c(C)[nH]c(C(=O)OCC(=O)Nc2ccc(Cl)cc2[N+](=O)[O-])c1C	-15%	-3	-8	u	u	6.3µM*
CCOc1ccc(/C=C/c2c([N+](=O)[O-])c(=O)n(C)c(=O)n2C)cc1	u	-1	-14	-29%	10%	u
Cc1cc(F)ccc1S(=O)(=O)N1CCCOC1CNC(=O)C(=O)NCCc1c[nH]c2ccccc12 (stereo unspecified)	u	-4	-9	32µM*	11µM*	u
Cc1ccc2[nH]c(-c3ccccc3)c(CN(C)C)c(=O)c2c1	-3%	41*	46	25%	1%	-4%
CSc1ccc(CN(C)C(=O)CN2C(=O)NC3(CCCC3)C2=O)cc1	-3%	x	x	-21%	-17%	13%
CC(C)(C)c1cc(-c2csc(Nc3ccccc3)[n+]2Cc2ccc(C(=O)O)cc2)cc(C(C)(C)C)c1O	-20%	-3	17	32µM*	13%	11µM*
O=[N+]([O-])c1cc(-c2ncccn2)c([N+](=O)[O-])s1	u	-5	-13	40µM*	u	u
Fc1ccc2[nH]c3c(N4CCN(c5ccccc5)CC4)ncnc3c2c1	u	2	9	u	7.9µM*	u
CC(=O)Nc1nc2c(c3c1c(=O)oc1ccccc13)CC(C)CC2 (stereo unspecified)	x	7	-8	x	-6%	x
Nc1c(S(=O)(=O)c2ccccc2)c2nc3ccccc3nc2n1C1CC1	6%	-3	-11	37%	20%	2%[46.1 µM]
CC(C)[C@H](NS(=O)(=O)c1ccccc1)C(=O)OCC(=O)NC(=O)NC1CCCCC1	0%[46.1 µM]	x	x	-7%	17%	-11%[46.1 µM]
CCOC(=O)C(=N/O)/C(C)=N/NC(=O)C(=O)Nc1ccc(Cl)cc1	x	1	2	u	11µM*	x
CCN(C(=O)Cn1c(=O)oc2cc(S(=O)(=O)N3CCCC3)ccc21)c1cccc(C)c1	-1%[46.1 µM]	x	x	u	x	u

Screening results as filed in PubChem BioAssay.
